Test results taken from publication PMC11995724, “Antibiotic target discovery by integrated phenotypic and activity-based profiling of electrophilic fragments” (Cell chemical biology, 2025).
In all, about 3,200 compounds went through this assay and about 110 (3.4%) showed an effect of 50% or more. The list comes from a sample in which strong results are over-represented; it also holds similar structures and randomly drawn compounds.

Test system: T1, V. cholerae SAD30
T1 construct: SAD30
Design: species or system S. aureus MSSA476 (TSB) or V. cholerae SAD30 (LB); 384-well bacterial growth screen at 25 uM, OD600 relative to DMSO control
Conditions: relative growth, OD600, LB; 25 µM; inhibitor

| Structure (SMILES) | % of control remaining [%] |
| --- | --- |
| NS(=O)(=O)c1cccc(N2C(=O)C=CC2=O)c1 [10-I05, 3-(2,5-dioxo-2,5-dihydro-1H-pyrrol-1-yl)benzene-1-sulfonamide] | 102.396 |
| CC(Cl)C(=O)N1N=C(c2ccc(Cl)cc2)CC1c1ccco1 (stereo not drawn) [5-H18, 2-chloro-1-[3-(4-chlorophenyl)-5-(furan-2-yl)-4,5-dihydro-1H-pyrazol-1-yl]propan-1-one] | 49.4273 |
| Cc1ccc(NC(=O)CCl)c([N+](=O)[O-])c1 [4-A07, 2-chloro-N-(4-methyl-2-nitrophenyl)acetamide] | 105.068 |
| O=C1C=CC(=O)N1c1ccc(F)c(Cl)c1 [10-D15, 1-(3-chloro-4-fluorophenyl)-2,5-dihydro-1H-pyrrole-2,5-dione] | 25.716 |
| O=C(CCl)Cc1ccc(F)cc1Cl [10-E19, 1-chloro-3-(2-chloro-4-fluorophenyl)propan-2-one] | 21.0403 |
| O=C(CCl)c1cc(Cl)sc1Cl [10-D16, 2-chloro-1-(2,5-dichlorothiophen-3-yl)ethan-1-one] | 21.5079 |
| O=C(CCl)N(Cc1ccccc1)Cc1ccc(F)cc1 [5-I06, N-benzyl-2-chloro-N-[(4-fluorophenyl)methyl]acetamide] | 81.2021 |
| COc1ccc([N+](=O)[O-])cc1N1C(=O)C=CC1=O [10-P13, 1-(2-methoxy-5-nitrophenyl)-2,5-dihydro-1H-pyrrole-2,5-dione] | 32.7294 |
| Cc1ccccc1N1C(=O)CSC1=C(C#N)C(=O)N1CCCCC1 [8-B12, 2-[3-(2-methylphenyl)-4-oxo-1,3-thiazolidin-2-ylidene]-3-oxo-3-(piperidin-1-yl)propanenitrile] | 78.1101 |
| C=CC(=O)N1CCC(C(=O)NCCc2c(C)n[nH]c2C)CC1 [2-D04, N-[2-(3,5-dimethyl-1H-pyrazol-4-yl)ethyl]-1-(prop-2-enoyl)piperidine-4-carboxamide] | 106.099 |
| Cc1cc(C=C(C#N)C(=O)Nc2nccs2)cc(C)c1O [9-D13, 2-cyano-3-(4-hydroxy-3,5-dimethylphenyl)-N-(1,3-thiazol-2-yl)prop-2-enamide] | 84.7723 |
| CCN(CC)c1ccc(NC(=O)CCl)cc1 [6-N10, 2-chloro-N-[4-(diethylamino)phenyl]acetamide] | 90.5489 |
| CC(Cl)C(=O)Nc1ccccc1[N+](=O)[O-] (stereo not drawn) [4-G18, 2-chloro-N-(2-nitrophenyl)propanamide] | 96.0966 |
| CC(Cl)C(=O)Nc1c(Cl)cccc1Cl (stereo not drawn) [4-B16, 2-chloro-N-(2,6-dichlorophenyl)propanamide] | 102.653 |
| Cc1coc(C)c1C(=O)CCl [10-M11, 2-chloro-1-(2,4-dimethylfuran-3-yl)ethan-1-one] | 109.41 |
| C=CC(=O)NCC(=O)c1scc(C)c1Cl [1-D16, N-[2-(3-chloro-4-methylthiophen-2-yl)-2-oxoethyl]prop-2-enamide] | 44.1609 |
| O=C(Cc1cccc(F)c1)N1CCSSCC1 [10-L21, 1-(1,2,5-dithiazepan-5-yl)-2-(3-fluorophenyl)ethan-1-one] | 98.8116 |

| Structure (SMILES) | % of control remaining [%] |
| --- | --- |
| C=CC(=O)NCCc1csc(C)n1 [1-D13, N-[2-(2-methyl-1,3-thiazol-4-yl)ethyl]prop-2-enamide] | 86.9955 |
| CCN(c1ccc(C(=O)CCl)cc1)S(C)(=O)=O [10-F04, N-[4-(2-chloroacetyl)phenyl]-N-ethylmethanesulfonamide] | 100.994 |
| O=C(CCl)c1ccc(F)cc1F [10-I18, 2-chloro-1-(2,4-difluorophenyl)ethan-1-one] | 22.7547 |
| Cn1ncc(C(=O)CCl)n1 [10-J10, 2-chloro-1-(2-methyl-2H-1,2,3-triazol-4-yl)ethan-1-one] | 112.838 |
| O=C1C=CC(=O)N1c1cccc([N+](=O)[O-])c1 [10-P15, 1-(3-nitrophenyl)-2,5-dihydro-1H-pyrrole-2,5-dione] | 35.6906 |
| CCc1cccc(CC)c1NC(=O)CCl [4-F10, 2-chloro-N-(2,6-diethylphenyl)acetamide] | 103.86 |
| COc1ccc(N2C(=O)C=CC2=O)c(OC)c1 [10-J15, 1-(2,4-dimethoxyphenyl)-2,5-dihydro-1H-pyrrole-2,5-dione] | 26.9628 |
| CC(Cl)C(=O)Nc1ccc2c(c1)CCC2 (stereo not drawn) [5-C19, 2-chloro-N-(2,3-dihydro-1H-inden-5-yl)propanamide] | 86.9181 |
| O=C(CCl)NCCC1=CCCCC1 [4-H05, 2-chloro-N-[2-(cyclohex-1-en-1-yl)ethyl]acetamide] | 111.451 |
| C=CC(=O)NC1(c2nc(C3CC3)cc(=O)[nH]2)CCCCC1 [3-H13, N-[1-(4-cyclopropyl-6-oxo-1,6-dihydropyrimidin-2-yl)cyclohexyl]prop-2-enamide] | 88.7374 |
| C=CC(=O)N1CC[C@H](NS(C)(=O)=O)C1 [2-H21, N-[(3S)-1-(prop-2-enoyl)pyrrolidin-3-yl]methanesulfonamide] | 102.239 |
| CCc1ccccc1NC(=O)CN(C)C(=O)CCl [6-L06, 2-chloro-N-{[(2-ethylphenyl)carbamoyl]methyl}-N-methylacetamide] | 89.1838 |
| N#CC(=Cc1ccc(Cl)cc1Cl)C(=O)Nc1nccs1 [9-H19, 2-cyano-3-(2,4-dichlorophenyl)-N-(1,3-thiazol-2-yl)prop-2-enamide] | 79.4697 |
| C=CC(=O)Nc1cccc(-c2cn(C)nn2)c1 [1-K14, N-[3-(1-methyl-1H-1,2,3-triazol-4-yl)phenyl]prop-2-enamide] | 83.4081 |
| C=CC(=O)NC(C)c1cn(-c2ccccc2)nn1 (stereo not drawn) [1-N04, N-[1-(1-phenyl-1H-1,2,3-triazol-4-yl)ethyl]prop-2-enamide] | 110.893 |
| O=C1C=CC(=O)N1c1cnccn1 [10-P07, 1-(pyrazin-2-yl)-2,5-dihydro-1H-pyrrole-2,5-dione] | 97.4089 |
